In the supplement of paper PMC11732987, “Enantioselective OTUD7B fragment discovery through chemoproteomics screening and high-throughput optimisation” (Communications Chemistry, 2025):

Key:
Test in all cases: log2 ratio of Biotin-Ahx-Ub-VS probe labelling (fragment/DMSO); higher = less target engagement (more negative = stronger competition), active = hit call of the paper (q ≤ 0.05, log2 ratio ≤ -1)
Conditions in all cases: compound concentration: 200 uM; treatment time: 3 h
USP42 = target: T1, USP42 (UniProt Q9H9J4)
T1 sequence (whole entry): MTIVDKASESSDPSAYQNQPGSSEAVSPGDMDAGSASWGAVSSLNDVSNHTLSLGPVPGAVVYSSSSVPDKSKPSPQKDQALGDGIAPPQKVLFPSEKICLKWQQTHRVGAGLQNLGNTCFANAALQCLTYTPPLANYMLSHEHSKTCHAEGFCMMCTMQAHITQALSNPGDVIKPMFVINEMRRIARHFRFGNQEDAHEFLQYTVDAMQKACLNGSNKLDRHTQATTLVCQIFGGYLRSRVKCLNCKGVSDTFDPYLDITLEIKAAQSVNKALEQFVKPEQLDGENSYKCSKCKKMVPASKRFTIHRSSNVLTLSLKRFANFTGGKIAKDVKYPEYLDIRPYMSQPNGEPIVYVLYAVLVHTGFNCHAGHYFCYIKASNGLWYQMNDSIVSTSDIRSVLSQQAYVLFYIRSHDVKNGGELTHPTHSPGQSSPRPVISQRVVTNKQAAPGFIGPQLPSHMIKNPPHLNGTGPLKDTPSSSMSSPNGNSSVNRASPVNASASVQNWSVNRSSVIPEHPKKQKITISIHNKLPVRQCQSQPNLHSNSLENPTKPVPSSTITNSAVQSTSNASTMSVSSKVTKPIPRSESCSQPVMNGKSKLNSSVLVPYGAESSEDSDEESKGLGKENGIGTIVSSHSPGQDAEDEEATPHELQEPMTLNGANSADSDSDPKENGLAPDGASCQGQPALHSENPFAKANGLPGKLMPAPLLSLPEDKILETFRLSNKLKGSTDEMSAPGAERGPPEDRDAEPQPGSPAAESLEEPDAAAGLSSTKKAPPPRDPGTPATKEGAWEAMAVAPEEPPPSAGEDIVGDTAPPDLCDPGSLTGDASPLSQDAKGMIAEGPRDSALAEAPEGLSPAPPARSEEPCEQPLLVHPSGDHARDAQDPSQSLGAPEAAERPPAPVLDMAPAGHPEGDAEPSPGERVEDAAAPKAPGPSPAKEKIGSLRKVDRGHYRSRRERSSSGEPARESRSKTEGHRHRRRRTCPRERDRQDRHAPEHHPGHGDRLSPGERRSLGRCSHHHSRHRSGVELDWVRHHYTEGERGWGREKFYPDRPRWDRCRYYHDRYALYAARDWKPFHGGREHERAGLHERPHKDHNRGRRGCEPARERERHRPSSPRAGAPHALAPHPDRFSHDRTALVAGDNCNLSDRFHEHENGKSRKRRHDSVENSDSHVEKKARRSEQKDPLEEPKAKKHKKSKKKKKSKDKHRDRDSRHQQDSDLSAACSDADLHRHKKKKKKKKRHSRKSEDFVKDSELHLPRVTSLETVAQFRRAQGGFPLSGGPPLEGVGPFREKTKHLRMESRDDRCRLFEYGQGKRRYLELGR
In short: (§1)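 Triplicate samples of HEK293T lysate, 495 µg each, received fragment at 200 µM or vehicle for 3 h, followed by Biotin-Ahx-Ub-VS (0.5 µM final) for 1 h. After NeutrAvidin enrichment of labelled DUBs and LysC/trypsin digestion, peptides were run by diaPASEF LC-MS/MS. The values are average log2 fragment/vehicle ratios from global-median-normalised Spectronaut label-free quantities, tested by unpaired t-test on proteins having ≥2 unique peptides.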

USP46 = USP46 (UniProt P62068)
Chain of USP46 (P62068 whole entry): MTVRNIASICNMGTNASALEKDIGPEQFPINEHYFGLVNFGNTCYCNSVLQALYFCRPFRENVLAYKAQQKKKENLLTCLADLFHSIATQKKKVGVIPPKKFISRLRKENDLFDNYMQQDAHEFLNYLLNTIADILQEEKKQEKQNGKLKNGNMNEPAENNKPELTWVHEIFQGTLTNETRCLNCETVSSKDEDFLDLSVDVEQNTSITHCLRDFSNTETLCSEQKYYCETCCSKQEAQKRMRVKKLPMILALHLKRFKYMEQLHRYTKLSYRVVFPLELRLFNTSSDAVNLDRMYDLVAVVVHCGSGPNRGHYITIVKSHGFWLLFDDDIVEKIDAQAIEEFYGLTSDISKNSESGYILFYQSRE
In short: as §1

USP47 = target: T2, USP47 (UniProt Q96K76)
T2 sequence (whole entry): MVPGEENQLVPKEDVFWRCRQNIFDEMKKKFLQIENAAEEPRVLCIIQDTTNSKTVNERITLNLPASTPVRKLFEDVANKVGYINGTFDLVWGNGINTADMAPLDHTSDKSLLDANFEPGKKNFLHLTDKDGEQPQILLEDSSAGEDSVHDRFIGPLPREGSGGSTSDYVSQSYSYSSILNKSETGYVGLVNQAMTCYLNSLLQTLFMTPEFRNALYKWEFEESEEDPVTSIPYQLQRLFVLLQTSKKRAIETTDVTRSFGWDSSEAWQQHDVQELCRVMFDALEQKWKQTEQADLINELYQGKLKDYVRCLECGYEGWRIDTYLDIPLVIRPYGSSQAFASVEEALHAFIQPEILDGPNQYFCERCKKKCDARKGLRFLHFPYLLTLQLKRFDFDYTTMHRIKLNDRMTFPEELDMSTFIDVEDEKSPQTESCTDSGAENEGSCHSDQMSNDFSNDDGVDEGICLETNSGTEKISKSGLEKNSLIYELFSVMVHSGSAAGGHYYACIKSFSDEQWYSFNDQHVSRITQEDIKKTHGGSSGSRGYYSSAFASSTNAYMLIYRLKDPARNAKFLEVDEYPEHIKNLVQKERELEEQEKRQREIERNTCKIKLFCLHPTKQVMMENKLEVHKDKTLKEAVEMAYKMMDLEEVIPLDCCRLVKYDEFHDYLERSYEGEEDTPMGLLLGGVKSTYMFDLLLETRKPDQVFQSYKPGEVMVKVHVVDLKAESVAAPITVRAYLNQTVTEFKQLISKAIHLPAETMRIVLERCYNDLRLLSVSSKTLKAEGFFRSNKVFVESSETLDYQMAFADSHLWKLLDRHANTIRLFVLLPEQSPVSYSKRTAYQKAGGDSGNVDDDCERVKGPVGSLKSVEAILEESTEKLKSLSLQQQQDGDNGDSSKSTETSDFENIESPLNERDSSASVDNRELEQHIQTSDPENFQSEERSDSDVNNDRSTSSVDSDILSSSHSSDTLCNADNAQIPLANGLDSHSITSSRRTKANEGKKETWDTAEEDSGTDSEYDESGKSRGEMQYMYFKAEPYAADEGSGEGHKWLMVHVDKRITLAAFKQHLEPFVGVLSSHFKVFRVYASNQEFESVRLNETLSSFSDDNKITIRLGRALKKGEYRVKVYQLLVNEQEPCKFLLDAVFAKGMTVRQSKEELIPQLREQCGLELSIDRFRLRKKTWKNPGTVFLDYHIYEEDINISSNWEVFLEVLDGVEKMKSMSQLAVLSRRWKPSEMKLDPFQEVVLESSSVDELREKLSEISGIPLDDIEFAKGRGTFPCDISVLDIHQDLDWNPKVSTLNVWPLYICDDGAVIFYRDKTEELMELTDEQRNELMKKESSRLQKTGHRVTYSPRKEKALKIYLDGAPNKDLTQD
In short: as §1

USP48 = target: T3, USP48 (UniProt Q86UV5)
T3 sequence (whole entry): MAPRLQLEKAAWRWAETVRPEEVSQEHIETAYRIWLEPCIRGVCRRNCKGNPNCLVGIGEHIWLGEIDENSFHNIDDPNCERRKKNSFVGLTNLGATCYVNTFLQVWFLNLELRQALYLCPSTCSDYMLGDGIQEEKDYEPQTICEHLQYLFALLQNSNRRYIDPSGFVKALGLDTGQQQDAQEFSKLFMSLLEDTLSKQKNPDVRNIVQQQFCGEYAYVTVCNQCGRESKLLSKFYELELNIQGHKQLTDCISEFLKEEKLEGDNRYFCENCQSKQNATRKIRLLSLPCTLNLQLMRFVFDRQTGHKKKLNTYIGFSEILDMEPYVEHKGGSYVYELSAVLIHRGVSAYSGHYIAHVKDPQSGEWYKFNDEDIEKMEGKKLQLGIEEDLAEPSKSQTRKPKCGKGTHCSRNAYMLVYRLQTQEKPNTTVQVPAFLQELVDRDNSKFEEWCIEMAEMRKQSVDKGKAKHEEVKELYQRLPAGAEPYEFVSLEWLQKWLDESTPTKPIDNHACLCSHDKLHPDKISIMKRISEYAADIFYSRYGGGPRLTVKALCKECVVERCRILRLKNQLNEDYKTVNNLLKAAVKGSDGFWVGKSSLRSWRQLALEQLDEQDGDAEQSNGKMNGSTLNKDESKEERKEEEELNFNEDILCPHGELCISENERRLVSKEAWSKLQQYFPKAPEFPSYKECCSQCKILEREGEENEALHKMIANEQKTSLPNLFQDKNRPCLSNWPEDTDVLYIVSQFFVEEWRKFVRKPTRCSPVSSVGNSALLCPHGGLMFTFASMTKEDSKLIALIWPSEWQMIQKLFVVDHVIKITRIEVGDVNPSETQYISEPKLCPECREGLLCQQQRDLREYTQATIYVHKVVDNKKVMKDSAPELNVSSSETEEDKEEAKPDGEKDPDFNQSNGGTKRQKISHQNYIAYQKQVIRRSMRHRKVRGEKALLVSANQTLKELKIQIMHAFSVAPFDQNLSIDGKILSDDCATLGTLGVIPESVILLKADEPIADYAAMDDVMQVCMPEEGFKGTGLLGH
In short: as §1

USP5 = target: T4, USP5 (UniProt P45974)
T4 sequence (whole entry): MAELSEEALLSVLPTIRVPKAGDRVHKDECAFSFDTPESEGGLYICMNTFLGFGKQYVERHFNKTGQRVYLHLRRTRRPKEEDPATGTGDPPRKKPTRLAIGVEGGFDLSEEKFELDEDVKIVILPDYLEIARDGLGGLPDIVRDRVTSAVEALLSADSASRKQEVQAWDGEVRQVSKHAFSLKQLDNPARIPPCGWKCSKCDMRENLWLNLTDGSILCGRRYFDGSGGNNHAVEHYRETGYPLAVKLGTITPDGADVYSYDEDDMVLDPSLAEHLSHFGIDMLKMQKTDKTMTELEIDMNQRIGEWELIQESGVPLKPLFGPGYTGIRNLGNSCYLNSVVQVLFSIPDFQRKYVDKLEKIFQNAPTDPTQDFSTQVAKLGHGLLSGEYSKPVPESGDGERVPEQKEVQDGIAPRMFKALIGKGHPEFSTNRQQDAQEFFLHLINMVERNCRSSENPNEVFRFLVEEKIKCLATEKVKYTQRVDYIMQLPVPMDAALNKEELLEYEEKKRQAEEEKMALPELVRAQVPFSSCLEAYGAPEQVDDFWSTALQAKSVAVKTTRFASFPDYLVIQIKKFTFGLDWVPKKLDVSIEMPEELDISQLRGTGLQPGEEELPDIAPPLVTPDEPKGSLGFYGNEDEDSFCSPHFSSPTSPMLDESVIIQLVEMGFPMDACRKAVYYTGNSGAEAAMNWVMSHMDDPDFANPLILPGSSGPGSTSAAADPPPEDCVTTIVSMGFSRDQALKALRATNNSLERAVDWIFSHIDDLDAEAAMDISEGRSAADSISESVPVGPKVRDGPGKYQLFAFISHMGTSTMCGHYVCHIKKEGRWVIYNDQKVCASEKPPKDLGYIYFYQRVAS
In short: as §1

USP54 = USP54 (UniProt Q70EL1)
In short: as §1

USP7 = USP7 (UniProt Q93009)
Chain of USP7 (Q93009 whole entry, looked up): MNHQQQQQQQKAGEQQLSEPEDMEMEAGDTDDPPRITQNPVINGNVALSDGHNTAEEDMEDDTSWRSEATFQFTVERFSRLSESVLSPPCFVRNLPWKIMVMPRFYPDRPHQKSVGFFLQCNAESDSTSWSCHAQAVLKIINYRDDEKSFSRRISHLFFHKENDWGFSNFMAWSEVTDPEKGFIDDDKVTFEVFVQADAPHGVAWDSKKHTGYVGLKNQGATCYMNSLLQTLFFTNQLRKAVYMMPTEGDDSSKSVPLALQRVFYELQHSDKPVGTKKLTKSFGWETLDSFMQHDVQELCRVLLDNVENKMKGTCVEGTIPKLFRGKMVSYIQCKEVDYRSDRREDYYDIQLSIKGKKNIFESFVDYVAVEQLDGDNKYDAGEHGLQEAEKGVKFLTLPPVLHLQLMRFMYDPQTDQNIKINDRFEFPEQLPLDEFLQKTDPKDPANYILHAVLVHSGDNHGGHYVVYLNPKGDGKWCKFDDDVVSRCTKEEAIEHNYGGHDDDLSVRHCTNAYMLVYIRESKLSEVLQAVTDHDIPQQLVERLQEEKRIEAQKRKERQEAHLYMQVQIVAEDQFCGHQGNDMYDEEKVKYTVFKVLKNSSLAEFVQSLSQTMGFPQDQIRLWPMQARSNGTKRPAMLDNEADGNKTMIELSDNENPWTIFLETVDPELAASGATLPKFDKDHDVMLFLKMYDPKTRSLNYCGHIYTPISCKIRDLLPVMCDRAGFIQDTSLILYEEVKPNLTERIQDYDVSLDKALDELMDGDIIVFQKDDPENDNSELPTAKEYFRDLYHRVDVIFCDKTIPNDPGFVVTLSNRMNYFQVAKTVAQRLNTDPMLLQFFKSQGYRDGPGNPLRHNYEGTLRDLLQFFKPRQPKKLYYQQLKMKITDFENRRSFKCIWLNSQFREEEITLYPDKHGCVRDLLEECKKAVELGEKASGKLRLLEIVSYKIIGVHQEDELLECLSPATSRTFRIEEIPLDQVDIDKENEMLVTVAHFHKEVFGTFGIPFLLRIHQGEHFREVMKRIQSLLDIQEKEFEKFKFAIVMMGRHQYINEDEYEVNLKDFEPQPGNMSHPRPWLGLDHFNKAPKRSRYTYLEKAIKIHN
In short: as §1

USP8 = target: T5, USP8 (UniProt P40818)
T5 sequence (whole entry): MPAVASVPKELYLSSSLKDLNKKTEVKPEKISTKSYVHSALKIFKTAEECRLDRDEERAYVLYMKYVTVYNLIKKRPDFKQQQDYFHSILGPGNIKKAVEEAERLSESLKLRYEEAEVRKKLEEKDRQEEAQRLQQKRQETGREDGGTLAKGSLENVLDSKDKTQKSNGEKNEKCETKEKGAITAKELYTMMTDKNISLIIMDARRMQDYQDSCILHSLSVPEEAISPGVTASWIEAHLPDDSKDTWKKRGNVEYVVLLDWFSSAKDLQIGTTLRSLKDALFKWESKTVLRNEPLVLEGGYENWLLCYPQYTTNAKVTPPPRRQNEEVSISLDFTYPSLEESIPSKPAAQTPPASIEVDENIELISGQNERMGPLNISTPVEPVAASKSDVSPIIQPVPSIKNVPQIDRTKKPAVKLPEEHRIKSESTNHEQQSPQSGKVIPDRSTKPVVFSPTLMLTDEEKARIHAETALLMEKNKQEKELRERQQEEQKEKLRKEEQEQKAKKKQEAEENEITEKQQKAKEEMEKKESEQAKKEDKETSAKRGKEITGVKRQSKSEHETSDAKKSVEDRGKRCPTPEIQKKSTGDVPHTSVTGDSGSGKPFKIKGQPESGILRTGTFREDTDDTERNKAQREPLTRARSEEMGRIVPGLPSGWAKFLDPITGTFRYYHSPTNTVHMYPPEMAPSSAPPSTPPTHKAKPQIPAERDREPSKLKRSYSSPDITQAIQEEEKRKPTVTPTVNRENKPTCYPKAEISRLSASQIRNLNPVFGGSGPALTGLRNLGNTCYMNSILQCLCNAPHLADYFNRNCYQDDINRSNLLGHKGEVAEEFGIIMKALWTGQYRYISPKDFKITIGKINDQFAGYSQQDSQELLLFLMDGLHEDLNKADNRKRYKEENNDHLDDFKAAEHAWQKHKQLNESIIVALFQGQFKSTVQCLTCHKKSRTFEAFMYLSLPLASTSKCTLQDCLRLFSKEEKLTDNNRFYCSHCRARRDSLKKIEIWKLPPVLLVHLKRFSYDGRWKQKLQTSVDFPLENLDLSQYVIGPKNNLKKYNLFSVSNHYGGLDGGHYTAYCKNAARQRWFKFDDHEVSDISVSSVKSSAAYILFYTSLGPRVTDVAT
In short: as §1

USP9X = USP9X (UniProt Q93008)
Chain of USP9X (Q93008 whole entry): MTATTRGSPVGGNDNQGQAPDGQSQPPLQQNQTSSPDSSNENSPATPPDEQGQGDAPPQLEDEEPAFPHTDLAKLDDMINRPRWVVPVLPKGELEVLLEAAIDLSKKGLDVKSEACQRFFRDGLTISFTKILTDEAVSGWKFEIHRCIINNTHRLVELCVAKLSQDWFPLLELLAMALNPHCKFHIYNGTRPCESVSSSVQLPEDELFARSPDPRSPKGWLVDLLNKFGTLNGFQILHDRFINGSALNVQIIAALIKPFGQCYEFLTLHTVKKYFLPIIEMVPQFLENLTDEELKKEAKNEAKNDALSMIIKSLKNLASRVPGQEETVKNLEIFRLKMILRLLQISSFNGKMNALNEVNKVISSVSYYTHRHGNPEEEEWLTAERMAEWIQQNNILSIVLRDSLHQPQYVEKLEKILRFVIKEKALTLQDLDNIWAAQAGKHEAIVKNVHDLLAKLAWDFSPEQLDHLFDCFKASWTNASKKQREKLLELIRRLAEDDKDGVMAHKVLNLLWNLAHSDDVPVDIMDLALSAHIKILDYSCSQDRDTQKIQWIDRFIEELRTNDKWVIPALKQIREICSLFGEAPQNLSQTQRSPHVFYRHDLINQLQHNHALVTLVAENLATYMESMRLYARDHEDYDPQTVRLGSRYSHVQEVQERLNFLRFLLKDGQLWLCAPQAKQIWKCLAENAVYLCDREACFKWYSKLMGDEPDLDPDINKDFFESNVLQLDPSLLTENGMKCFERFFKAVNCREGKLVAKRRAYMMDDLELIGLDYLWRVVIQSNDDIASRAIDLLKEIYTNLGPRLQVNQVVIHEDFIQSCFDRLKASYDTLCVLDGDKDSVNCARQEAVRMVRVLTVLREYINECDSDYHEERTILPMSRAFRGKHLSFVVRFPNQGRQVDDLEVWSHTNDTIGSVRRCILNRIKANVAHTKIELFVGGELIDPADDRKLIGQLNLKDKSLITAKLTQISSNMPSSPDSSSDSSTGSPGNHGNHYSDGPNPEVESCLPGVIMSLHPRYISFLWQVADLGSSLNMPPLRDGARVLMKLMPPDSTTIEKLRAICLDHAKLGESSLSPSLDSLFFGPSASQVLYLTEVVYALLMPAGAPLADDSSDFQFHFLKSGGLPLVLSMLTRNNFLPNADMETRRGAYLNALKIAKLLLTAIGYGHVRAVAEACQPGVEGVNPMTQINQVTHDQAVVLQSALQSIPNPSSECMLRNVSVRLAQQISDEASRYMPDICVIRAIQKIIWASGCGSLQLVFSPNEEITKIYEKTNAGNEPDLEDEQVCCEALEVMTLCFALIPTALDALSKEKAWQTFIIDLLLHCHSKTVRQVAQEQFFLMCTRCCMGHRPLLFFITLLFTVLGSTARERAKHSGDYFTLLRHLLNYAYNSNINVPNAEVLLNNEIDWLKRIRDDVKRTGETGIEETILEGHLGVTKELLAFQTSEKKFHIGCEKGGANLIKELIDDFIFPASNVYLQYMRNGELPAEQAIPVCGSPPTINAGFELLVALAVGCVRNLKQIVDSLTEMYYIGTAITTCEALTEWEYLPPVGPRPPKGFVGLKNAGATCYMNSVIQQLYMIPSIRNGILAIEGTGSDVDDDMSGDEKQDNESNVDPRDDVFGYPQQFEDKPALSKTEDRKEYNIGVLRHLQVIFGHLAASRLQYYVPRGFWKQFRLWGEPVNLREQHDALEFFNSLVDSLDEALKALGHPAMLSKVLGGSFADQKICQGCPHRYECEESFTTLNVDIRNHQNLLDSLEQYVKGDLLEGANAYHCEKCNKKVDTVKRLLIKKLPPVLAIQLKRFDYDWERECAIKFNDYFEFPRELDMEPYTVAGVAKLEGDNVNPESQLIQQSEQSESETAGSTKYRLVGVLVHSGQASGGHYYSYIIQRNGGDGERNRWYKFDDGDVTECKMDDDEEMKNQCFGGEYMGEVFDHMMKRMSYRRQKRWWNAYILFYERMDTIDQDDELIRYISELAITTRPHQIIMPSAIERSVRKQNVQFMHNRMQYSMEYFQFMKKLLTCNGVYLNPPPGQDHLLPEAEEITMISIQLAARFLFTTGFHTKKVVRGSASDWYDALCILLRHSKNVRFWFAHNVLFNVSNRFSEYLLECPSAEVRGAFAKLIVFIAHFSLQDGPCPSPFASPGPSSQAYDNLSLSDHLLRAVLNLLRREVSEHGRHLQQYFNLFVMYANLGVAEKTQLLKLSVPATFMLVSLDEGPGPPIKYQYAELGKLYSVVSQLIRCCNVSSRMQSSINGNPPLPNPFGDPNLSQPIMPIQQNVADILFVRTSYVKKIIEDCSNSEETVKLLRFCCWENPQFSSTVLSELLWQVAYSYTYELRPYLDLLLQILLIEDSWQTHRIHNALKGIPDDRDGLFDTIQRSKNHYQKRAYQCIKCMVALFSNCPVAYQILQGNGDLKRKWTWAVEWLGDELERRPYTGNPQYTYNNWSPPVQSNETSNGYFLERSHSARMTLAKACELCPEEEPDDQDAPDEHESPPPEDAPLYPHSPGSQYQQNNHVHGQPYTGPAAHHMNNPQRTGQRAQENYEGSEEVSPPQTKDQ
In short: as §1

UniProt O00487 = target: UniProt O00487
Chain of UniProt O00487 (O00487 whole entry): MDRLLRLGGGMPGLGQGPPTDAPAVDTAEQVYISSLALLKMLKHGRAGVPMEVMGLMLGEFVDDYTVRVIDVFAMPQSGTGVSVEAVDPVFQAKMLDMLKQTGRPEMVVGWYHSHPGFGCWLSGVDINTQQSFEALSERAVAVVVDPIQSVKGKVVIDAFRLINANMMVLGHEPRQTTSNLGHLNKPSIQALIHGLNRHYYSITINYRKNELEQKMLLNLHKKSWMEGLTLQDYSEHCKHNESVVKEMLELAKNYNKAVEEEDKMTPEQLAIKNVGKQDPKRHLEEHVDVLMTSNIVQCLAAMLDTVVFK
In short: as §1

Measured: log2 ratio of Biotin-Ahx-Ub-VS probe labelling

COCC[C@@H](NC(=O)CCl)c1ccccc1
inactive: USP42 0.331 | USP46 0.164 | USP47 -0.122 | USP48 -0.261 | USP5 0.0242 | USP54 0.235 | USP7 -0.0296 | USP8 -0.0978 | USP9X -0.0244 | UniProt O00487 -0.0153
